{"source": "PubChem BioAssay (EPA / NIEHS)", "note": "Active and inactive are the calls of the source. The calls were made as follows: active = hit-call score of the fitted dose curve at least 0.9, where 1 is the maximum; inactive = score below 0.9."}
{"read-out": "Collagen I, COL1A1 (gene 1277)", "experiment": "BSK_MyoF_CollagenI: BioMAP Diversity Plus: MyoF Assay for Collagen I Biomarker Activity (AID 2284238)", "conditions": "primary human lung fibroblasts", "protocol": "BSK_MyoF is a cell-based, multiplexed-readout assay that uses lung fibroblasts, […], with measurements taken at 24 hours after chemical dosing in a microplate: 96-well plate.BSK_MyoF_CollagenI is an assay component measured in the BSK_MyoF assay. It measures Collagen I antibody related to regulation of gene expression using ELISA technology.Data from the assay component BSK_MyoF_CollagenI was analyzed at the endpoint, BSK_MyoF_CollagenI, in the positive analysis fitting direction relative to DMSO as the negative control and baseline of activity. Using a type of binding reporter, gain or loss-of-signal activity can be used to understand protein changes. To generalize the intended target to other relatable targets, this assay endpoint is annotated to the 'cell adhesion molecules' intended target family, where the subfamily is 'collagen'.\nThe levels of cell surface (or secreted, indicated by the prefix \"s\") biomarker endpoints were measured by ELISA. Overt cytotoxicity to cells in confluent adherent cultures (all systems other than the BT system) was assessed by measuring total protein levels using sulforhodamine B (SRB) staining in parallel cultures at the time of biomarker measurements, indicated as SRB endpoints. For proliferation assays for adherent cell types, individual cell types are cultured at sub-confluence and relative cell numbers quantified by SRB staining at time points optimized for each system (48 h: 3C and CASM3C systems; 72 h: BT and HDF3CGF systems; 96 h: SAg system). SRB was performed by staining cells with 0.1% SRB after fixation with 10% TCA and reading wells at 560 nm.Viability and proliferation of PBMC (T cells) was quantified by Alamar Blue reduction for the SAg and BT systems. For PBMC viability (referred to as PBMC Cytotoxicity within the assay endpoint names), cells were plated (75,000/well in a 96-well plate) and then chemical samples added for 1 h before addition of activators, SEB and TSST-1 (20 ng/mL final concentration each). Cells were incubated for 90 h. Then, Alamar Blue (20 uL/well) (Invitrogen, Cat DAL1100) was added for 6 h, and the plates were read with a fluorescence microplate reader at 546/580 nm (excitation/emission). For PBMC proliferation, cells were plated and activated as above but incubated for only 16 h prior to addition of Alamar Blue. Plates were read after 6 h."}
{"smiles": "CCOc1nc(F)cc2nc(S(=O)(=O)Nc3c(Cl)cccc3C(=O)OC)nn12", "outcome": "inactive"}
{"smiles": "CCO[Si](CCCN=C=O)(OCC)OCC", "outcome": "inactive"}
{"smiles": "C=CC(=O)OCC(Br)CBr", "note": "(configuration not stated)", "AC50": "20 µM (active)"}
{"smiles": "CCCCC(CC)COC(=O)c1ccccc1O", "note": "(configuration not stated)", "AC50": "14.5 µM (active)"}
{"smiles": "C/C=C\\C/C=C/CCCCCCCCOC(C)=O", "outcome": "inactive"}
{"smiles": "C#CC1(O)CC[C@H]2[C@@H]3CCC4=CCCC[C@@H]4[C@H]3CC[C@@]21C", "note": "(some centres not stated)", "AC50": "22.4 µM (active)"}
{"smiles": "c1ccc2c(c1)ccc1cc3c(ccc4ccccc43)cc12", "outcome": "inactive"}
{"smiles": "c1ccc(-c2ccccn2)nc1", "outcome": "inactive"}
{"smiles": "CCCCNc1ccc(NCCCC)c2c1C(=O)c1ccccc1C2=O", "outcome": "inactive"}
{"smiles": "CCCCC/C=C\\C/C=C\\CCCCCCCC(=O)OC", "AC50": "27.1 µM (active)"}
{"smiles": "O=c1c2ccccc2oc2ccccc12", "outcome": "inactive"}
{"smiles": "CCCCCCCCCCCCCCCC[N+](C)(C)CC", "AC50": "0.64 µM (active)"}
{"smiles": "COCc1c(C(C)C)nc(C(C)C)c(/C=C/[C@@H](O)C[C@@H](O)CC(=O)O)c1-c1ccc(F)cc1", "AC50": "9.2 µM (active)"}
{"smiles": "N#[N+]c1ccc2c(S(=O)(=O)[O-])cccc2c1O", "outcome": "inactive"}
{"smiles": "O=Nc1ccc(O)cc1", "outcome": "inactive"}
{"smiles": "CC(C)C(=O)C(C)C", "outcome": "inactive"}
{"smiles": "c1ccc2c(c1)ccc1ncccc12", "outcome": "inactive"}
{"smiles": "C=CCOc1c(Br)cc(Br)cc1Br", "AC50": "20 µM (active)"}
{"smiles": "C=CCOCC(O)CCl", "note": "(configuration not stated)", "outcome": "inactive"}
{"smiles": "C=CC=CC=CCCCCC", "outcome": "inactive"}
{"smiles": "O=C(Cl)c1cc(C(=O)Cl)cc(C(=O)Cl)c1", "AC50": "30.7 µM (active)"}
{"smiles": "CCCCCCCCc1ccc(Nc2ccc(CCCCCCCC)cc2)cc1", "outcome": "inactive"}
{"smiles": "CC(C)(c1cc(Br)c(OCCO)c(Br)c1)c1cc(Br)c(OCCO)c(Br)c1", "AC50": "6.65 µM (active)"}
{"smiles": "S=C(NC1CCCCC1)NC1CCCCC1", "outcome": "inactive"}
{"smiles": "COc1ccc2nc(N)sc2c1", "outcome": "inactive"}
{"smiles": "O=C(Nc1ccccc1SSc1ccccc1NC(=O)c1ccccc1)c1ccccc1", "outcome": "inactive"}
{"smiles": "CC1OC1C1CCC2(C)OC2C1", "note": "(configuration not stated)", "outcome": "inactive"}
